Source: PubChem BioAssay AID651657 (Broad Institute, 2012)
Potency and affinity values are given separately. Active and inactive are the calls of the source.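 The calls were made as follows: active = signal falls, with fitted half-maximal concentration at most twice the top valid dose tested; inconclusive = flat curve with partial signal loss, or poor curve fit; inactive = the rest, including signal rising instead.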

Molecular target: DNA repair and recombination protein RAD54-like (Homo sapiens) (UniProt Q92698)
Test: RAD54 Holliday junction migration blockers – biochemical, fluorescence, cherry-picked samples, dose series, confirmation (AID 651657)

Sequence of DNA repair and recombination protein RAD54-like (Homo sapiens) (Q92698 whole entry, looked up): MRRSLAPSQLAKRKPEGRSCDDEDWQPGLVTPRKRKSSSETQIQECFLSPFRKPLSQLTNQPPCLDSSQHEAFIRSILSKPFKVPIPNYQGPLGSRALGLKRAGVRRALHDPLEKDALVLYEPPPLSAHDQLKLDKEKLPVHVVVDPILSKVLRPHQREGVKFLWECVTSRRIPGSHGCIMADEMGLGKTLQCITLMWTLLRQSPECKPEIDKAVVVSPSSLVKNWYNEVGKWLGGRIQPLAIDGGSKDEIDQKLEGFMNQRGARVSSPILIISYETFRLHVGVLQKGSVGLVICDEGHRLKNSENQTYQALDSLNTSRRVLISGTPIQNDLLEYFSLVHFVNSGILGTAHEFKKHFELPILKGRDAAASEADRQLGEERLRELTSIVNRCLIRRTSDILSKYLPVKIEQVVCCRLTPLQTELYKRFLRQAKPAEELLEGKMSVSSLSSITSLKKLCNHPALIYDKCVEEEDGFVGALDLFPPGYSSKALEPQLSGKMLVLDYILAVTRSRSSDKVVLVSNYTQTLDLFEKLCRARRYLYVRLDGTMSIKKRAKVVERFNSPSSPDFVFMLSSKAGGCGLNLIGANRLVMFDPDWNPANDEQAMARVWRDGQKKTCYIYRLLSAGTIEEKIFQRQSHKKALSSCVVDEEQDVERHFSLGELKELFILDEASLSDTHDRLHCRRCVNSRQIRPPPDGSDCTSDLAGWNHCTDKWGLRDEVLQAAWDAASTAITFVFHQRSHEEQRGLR

Row | SMILES | outcome
1 | CC(C)CSc1ncc(-c2cccc(C(F)(F)F)c2)cn1 | inactive
2 | CCCC(c1nnnn1Cc1ccc(OC)cc1)N1CCN(c2ccccc2)CC1 (centres undefined) | inactive
3 | CCN(CC)S(=O)(=O)c1ccc(Cl)c(C(=O)Nc2nnc(C)s2)c1 | inactive
4 | COc1ccccc1CNC(=O)c1cccs1 | inactive
5 | CCN1CCN(c2cc(C)c3cc(NC(=S)N4CCCC(C)C4)ccc3n2)CC1 (centres undefined) | inactive
6 | O=C(NN1CCOCC1)c1cc(-c2ccc(Cl)c(Cl)c2)nc2ccccc12 | inactive
7 | O=C(CS(=O)(=O)c1ccccc1)Nc1ccc(Br)cn1 | inactive
8 | O=c1cc(CSc2n[nH]c(=O)n2C2CC2)c2ccc(O)cc2o1 | inactive
9 | COc1ccccc1NC(=O)CNC(=O)c1ccccc1 | inactive
10 | CCOC(=O)C1C(=O)NC(N2CCN(c3ccccc3)CC2)=NC1c1ccco1 (centres undefined) | inactive
11 | Cc1nc2oc3c(=O)[nH]cnc3c2c2c1COC(C)(C)C2 | inactive
12 | Cc1ccc(OCC(=O)Nc2cccc(-c3nnc(-c4ccccc4)o3)c2)c(C)c1 | inactive
13 | Cc1ccc(S(=O)(=O)CCSc2ccc(C(F)(F)F)cn2)cc1 | inactive
14 | O=C(Nc1ccc2c(c1)OCO2)c1cc(-c2ccncc2)nc2ccccc12 | inactive
15 | COc1ccccc1C(=O)C(O)c1ccccc1OC (centres undefined) | inactive
16 | Cc1cccc2cc3c(N)c(C#N)sc3nc12 | inactive
17 | c1ccc(-c2nnc(SCc3nc4ccccc4[nH]3)o2)cc1 | inactive
18 | Cc1ccc(S(=O)(=O)N2CCOCC2)c(C)c1NS(C)(=O)=O | inactive
19 | CCN1CCN(c2cc(C)c3cc(NC(=S)N4CCC5(CC4)OCCO5)ccc3n2)CC1 | inactive
